{"source": "PubChem BioAssay AID1259415", "about": "(National Center for Advancing Translational Sciences (NCATS), 2018)", "note": "Among all 410,000 compounds or so, about 18,000 (4.4%) were called active. Inconclusive results (about 7%) are left out. The entries come from a sample that favours actives as a whole. Unmarked numbers belong to inactive results. Cut-off read from the data, not from the text of the source: active = activity change below about -60%; inconclusive = no clear call, values can overlap the other calls; inactive = above about -39%. % is set by controls: 0 for no effect and ±100 for the full control effect."}
{"experiment": "qHTS Assay for inhibitors of the human cytomegalovirus (HCMV)", "settings": "HFF cells, HCMV-luciferase reporter, 72 h; at 57.5 µM; hits give low values", "procedure,_shortened": "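Two compound doses tested in HFFs infected with HCMV-luciferase, MOI 1 PFU/cell, 72 h at 37C. Lysate luminescence read with OneGlo; data normalized against buffer-only and 10uM Salinomycin inhibitor controls.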"}
{"smiles": "Cc1ccc(C(=O)Nc2c(C(=O)NC(C)(C)C)oc3ccccc23)cc1", "activity change, negative = inhibition": "-18.8%"}
{"smiles": "Cc1ccc(-c2nc3ccccn3c2Nc2c(C)cccc2C)o1", "activity change, negative = inhibition": "-20.4%"}
{"smiles": "CCc1ccc(CNC(=O)c2cc3c(=O)n(CC)c4ccccc4c3s2)cc1", "activity change, negative = inhibition": "-16.1%"}
{"smiles": "Cc1cc(-c2ccc(S(=O)(=O)N3CCc4ccccc4C3)s2)on1", "activity change, negative = inhibition": "-77.4% (active)"}
{"smiles": "CCOc1ccccc1NC(=O)Cn1nnc(C(=O)Nc2ccc(C)c(C)c2)c1N", "activity change, negative = inhibition": "-18.4%"}
{"smiles": "Cc1ccc(O)c(NC(=O)CCS(=O)(=O)c2nc(-c3ccc4c(c3)OCO4)cc(C(F)(F)F)n2)c1", "activity change, negative = inhibition": "14.6%"}
{"smiles": "CC(C)(C)OC(=O)C[C@H]1C/C=C\\C[C@@H](CC(=O)N[C@H](CO)Cc2ccccc2)C(=O)NC[C@@H](c2ccccc2)OC1=O", "activity change, negative = inhibition": "-8.79%"}
{"smiles": "COc1cccc(Nc2nc3ccccc3c3nncn23)c1", "activity change, negative = inhibition": "15%"}
{"smiles": "Cc1c(NC(=O)c2cc(=O)c3ccccc3o2)c(=O)n(-c2ccccc2)n1C", "activity change, negative = inhibition": "2.18%"}
{"smiles": "O=C(CSc1ccccc1F)NC1CCS(=O)(=O)C1", "note": "(stereo unspecified)", "activity change, negative = inhibition": "-105% (active)"}
{"smiles": "CCc1ccc(NC(=O)c2nn(-c3ccc(C)cc3)c(=O)n(C)c2=O)cc1", "activity change, negative = inhibition": "-12.5%"}
{"smiles": "COc1ccc(Cn2cc(C(=O)c3ccc(C)cc3)c(=O)c3cc(OC)c(OC)cc32)cc1", "activity change, negative = inhibition": "-22.1%"}
{"smiles": "NC(c1csc(NC(=O)Nc2ccccc2Oc2ccccc2)n1)c1ccccc1Cl", "note": "(stereo unspecified)", "activity change, negative = inhibition": "-24.7%"}
{"smiles": "Cc1oc2ccc(O)c(CN3CCCCC3)c2c1C(=O)Nc1cccc(C(F)(F)F)c1", "activity change, negative = inhibition": "-76.5% (active)"}
{"smiles": "Cc1ccc(C)c(N2CCN(C(=O)Cn3ncc4c(=O)oc5ccc(C)cc5c43)CC2)c1", "activity change, negative = inhibition": "4.14%"}
{"smiles": "O=C(Nc1cccc(S(=O)(=O)Nc2ccc(Cl)cc2)c1)c1ccc2c(c1)OCCO2", "activity change, negative = inhibition": "-94.5% (active)"}
{"smiles": "O[C@H]1C[C@H](c2ccc(Cl)cc2)N(Cc2cccs2)C[C@@H]1n1cc(C2CC2)nn1", "activity change, negative = inhibition": "15%"}
{"smiles": "CN(C(=O)CN1CCN(c2cc(-c3ccc(OCc4ccccc4)cc3)ncn2)CC1)c1ccccc1", "activity change, negative = inhibition": "-71.2% (active)"}
{"smiles": "COc1ccccc1NC(=O)C(=O)c1cc(C)n(-c2ccccc2F)c1C", "activity change, negative = inhibition": "-34.6%"}
{"smiles": "C[n+]1ccc(/C=C/c2c[nH]c3ccccc23)cc1", "activity change, negative = inhibition": "-99.1% (active)"}
{"smiles": "CCCCOc1ccc(C(=O)Nc2cccc(-c3nc4ccccc4o3)c2C)cc1", "activity change, negative = inhibition": "-17.8%"}
{"smiles": "O=C(CNC(=O)c1n[nH]c2ccccc12)Nc1cc(Cl)ccc1Cl", "activity change, negative = inhibition": "12.1%"}
{"smiles": "O=C(NCCN1CCN(Cc2ccccc2)CC1)c1cc2c(=O)[nH]c3ccccc3c2s1", "activity change, negative = inhibition": "-8.01%"}
{"smiles": "CCOc1ccc(N(CC)S(=O)(=O)N2CCCC(C(=O)NCc3ccc(Cl)cc3)C2)cc1", "note": "(stereo unspecified)", "activity change, negative = inhibition": "-15.9%"}
{"smiles": "Cc1ccc2c(c1)c1c(c(=O)n(-c3ccccc3)c(=O)n1CC(=O)c1ccc(Cl)cc1)n2C", "activity change, negative = inhibition": "7.77%"}
{"smiles": "CCOC(=O)c1c(NC(=O)Cc2coc3ccc(CC)cc23)sc2c1CCC2", "activity change, negative = inhibition": "1.55%"}
{"smiles": "C=CCSc1nnc(Cn2c(=O)sc3ccccc32)n1C", "activity change, negative = inhibition": "-2.22%"}
{"smiles": "CSc1ncnc2c1ncn2CCCNCC1CCCCC1", "activity change, negative = inhibition": "8.49%"}
{"smiles": "CCOc1cc(N2CCOCC2)c(OCC)cc1NC(=O)COc1cccc2cccnc12", "activity change, negative = inhibition": "-104% (active)"}
{"smiles": "CCCn1c(=N)n(CC(O)COc2ccccc2OC)c2ccccc21", "note": "(stereo unspecified)", "activity change, negative = inhibition": "-33.4%"}
{"smiles": "CN(c1cccc(NC(=O)c2ccc(CN3CCc4ccccc4C3)cc2)c1)S(C)(=O)=O", "activity change, negative = inhibition": "-74.1% (active)"}
{"smiles": "COc1ccc(CCNC(=O)c2cn(C)c3ccc(S(=O)(=O)N(C)C4CCCCC4)cc3c2=O)cc1OC", "activity change, negative = inhibition": "7.75%"}
{"smiles": "CCOc1ccccc1C(=O)Nc1ccc(S(=O)(=O)N2CCCCC2c2cccnc2)cc1", "note": "(stereo unspecified)", "activity change, negative = inhibition": "-33.6%"}
{"smiles": "CC(C)(C)c1ccc(CN2C(=O)CN=C(c3ccccc3)c3ccccc32)cc1", "activity change, negative = inhibition": "-79.6% (active)"}
{"smiles": "COc1ccccc1CNS(=O)(=O)c1ccc(C)cc1", "activity change, negative = inhibition": "-4.42%"}
{"smiles": "Cc1cc(C)cc(NC(=O)CSc2nc(=O)n(CCN3CCOCC3)c3c2CCC3)c1", "activity change, negative = inhibition": "14.5%"}
{"smiles": "Cc1ccc(/C=N/NC(=S)NC2CCCCC2)o1", "activity change, negative = inhibition": "-8.71%"}
{"smiles": "Cc1ccc(C(=O)NNC(=O)c2ccncc2)cc1S(=O)(=O)N1CCCCC1", "activity change, negative = inhibition": "-15.8%"}
{"smiles": "Cc1ccc(C(=O)N2CCc3cc(CNC(=O)c4ccc(Br)cc4)ccc32)cc1", "activity change, negative = inhibition": "-17.7%"}
{"smiles": "CCOc1ccc(Nc2nc(Cc3nnc(SCC(=O)c4ccc(C)cc4)o3)cs2)cc1", "activity change, negative = inhibition": "-18.3%"}
{"smiles": "Cc1cc(C)nc(-n2nc(C)cc2NC(=O)c2ccc(F)cc2F)n1", "activity change, negative = inhibition": "-89.4% (active)"}
{"smiles": "O=C1NC(c2cc3c(cc2Cl)OCO3)Oc2ccccc21", "note": "(stereo unspecified)", "activity change, negative = inhibition": "17.7%"}
{"smiles": "COc1cccc(N=C2SC(C(=O)Nc3cccc(Cl)c3)CC(=O)N2C)c1", "note": "(stereo unspecified)", "activity change, negative = inhibition": "-4.69%"}
{"smiles": "O=C1CC(Sc2ncn[nH]2)C(=O)N1c1ccccc1", "note": "(stereo unspecified)", "activity change, negative = inhibition": "-11.2%"}
{"smiles": "CCOC(=O)[C@]12CCC=C1N(Cc1cccc3ccccc13)C(=O)[C@H](CC(=O)NCc1cccc(C(F)(F)F)c1)C2", "activity change, negative = inhibition": "19.4%"}
{"smiles": "CC(C)(C)c1ccccc1NC(=O)CN1C(=O)NC2(CCCC2)C1=O", "activity change, negative = inhibition": "19.2%"}
{"smiles": "COc1cccc(/C=N/Nc2cc(C)nc(-c3ccccc3O)n2)c1O", "activity change, negative = inhibition": "-95.8% (active)"}
{"smiles": "CCCNC(=O)C1(C)CCCN(Cc2cccc(C(F)(F)F)c2)C1", "note": "(stereo unspecified)", "activity change, negative = inhibition": "-32.6%"}
{"smiles": "Cn1nccc1/C=N\\NC(=O)c1ccc(Cl)cc1", "activity change, negative = inhibition": "45.6%"}
{"smiles": "CN(CC(=O)Nc1ccccc1F)S(=O)(=O)c1ccc2c(c1)c(=O)n(C)c(=O)n2C", "activity change, negative = inhibition": "3.4%"}
{"smiles": "CCn1c(SCC(=O)N/N=C/c2ccccc2OCC(=O)O)nnc1-c1ccc(C(C)(C)C)cc1", "activity change, negative = inhibition": "0%"}
